Assay outcomes (PubChem)
Marburg entry inh: Marburg virus entry inhibition; Marburg virus pseudotyped entry inhibition, cell reporter; Potency, µM (series often up to 37.8 µM), for inactives: at the top dose activity change, negative = inhibition, hits mostly inhibitors; hit rate 1.8% among 300,000; calls by dose curve; tested in HEK293 cells; also: potency is read from the fitted curve at half-maximal effect
Pf growth 96h: inhibits malaria parasite growth, 96 h | P. falciparum luciferase reporter growth, 96 h | Potency, µM (highest dose often 28.7 µM), for inactives: top-dose activity change, negative = inhibition, actives largely listed as inhibitors | hit rate 6.9% among 320,000; also: potency is read from the fitted curve at half-maximal effect
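Compounds incubated with erythrocytes infected by luciferase-expressing P. falciparum (2% hematocrit, 0.05% parasitemia final) for 96 hours, 37 C in 5% CO2. Growth inhibition scored as decreased luciferase luminescence.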
HCV inh: inhibitors of hepatitis C virus infection | Huh7.5.1 HCVcc-Cre infection, luciferase reporter, 44 h | Potency, µM (doses to about 41.8 µM), for the others: at the highest dose activity change, negative = inhibition, usual class: inhibitors | hit rate 3.4% among 340,000 | AID 651820; also: potency is read from the fitted curve at half-maximal effect
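Compounds are dispensed onto cells plated 4 h earlier at 1,000 per well, with HCVcc-Cre virus (about 0.5 moi) added next. Following 44 h of culture, luminescent signal is measured for 15 sec after 15 min with substrate at room temperature.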
Pf growth 48h: inhibits P. falciparum growth in the first generation, 48 h | AID 504832 | P. falciparum luciferase growth in erythrocytes, 48 h | Potency, µM (titrated, usually from 28.7 µM), without a hit: top-dose activity change, negative = inhibition, hits mostly inhibitors | hit rate 5.9% among 310,000; also: potency is read from the fitted curve at half-maximal effect
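Luminescence readout; reporter = integrated firefly luciferase in P. falciparum. RBC culture at 2% hematocrit, 0.1% parasitemia final, 37 C/5% CO2; decreased signal taken as growth inhibition.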
HCMV antiviral: human cytomegalovirus inhibition. activity change, negative = inhibition, % at 57.5 µM. AID 1259415. HFF cells, HCMV-luciferase reporter, 72 h; active compounds read low. hit rate 4.5% among 410,000; in the data active = activity change below about -60%; inconclusive = no clear call, values can overlap the other calls; inactive = above about -39%
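Two-dose cell screen: HFF monolayers treated with compounds and infected with luciferase-expressing HCMV at 1 PFU/cell, 72 h at 37C, then lysed for luciferase measurement.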
Lassa entry inh: blocks Lassa virus binding to or entry into cells. Potency, µM (highest dose often 37.9 µM), for inactives: top-dose activity change, negative = inhibition, usual class: inhibitors. hit rate 1.2% among 300,000. Lassa virus pseudotype entry inhibition, cell reporter; calls by dose curve; tested in HEK293 cells; also: potency is read from the fitted curve at half-maximal effect; nearly all actives have a fitted effect of over 50% in size
Active calls of the source: *; ? = inconclusive; / = no result shown; ! = a repeat was not active; [ ] = another dose, or the depositor's remark. Only some compounds are listed: those with a hit (about 14% of all), similar ones and a draw of the others. Unless noted, calls follow the shape of the dose curve; as a rule, active = well fitted inhibition curve with a large enough effect; inconclusive = small, poorly fitted or top-dose-only effect, or another doubt; inactive = no such curve, though single readings can be large or run the other way. % is scaled to controls: 0 for no effect and ±100 for the full control effect.

SMILES | Marburg entry inh | Pf growth 96h | HCV inh | Pf growth 48h | HCMV antiviral | Lassa entry inh
COC(=O)C1=C(C(=O)OC)[C@@H]2Nc3ccccc3[C@@]23C[C@@H](C(=O)OC)N(C(=O)NC2CCCCC2)C3=N1 | / | / | 4% | / | -27 | /
COc1cc(C)c(NC(=O)CN(C)C)cc1Nc1nc(Nc2cccc(F)c2C(N)=O)c2cc[nH]c2n1 | / | / | / | / | / | 2.5µM*
O=C1CCCN2N=C(SCC(=O)Nc3cccc(C(F)(F)F)c3)SC2=N1 | ? | -36% | 6.3µM* | ? | -86* | -29%[46.1 µM]
COc1ccc(-c2c(-c3ccc(OCC(=O)NN)cc3O)n[nH]c2C(F)(F)F)cc1 | ? | 9.3µM* | -57% | 9.3µM* | -25 | ?
Cc1cc(C)cc(NC(=O)CCNS(=O)(=O)c2cc(Br)cnc2N)c1 | / | ? | 8% | 3% | -28 | /
O=C(c1ccc2c(c1)N(Cc1cccc(Cl)c1)C(=O)c1ccccc1S2(=O)=O)N1CCCCC1 | / | / | / | / | -73* | ?
CS(=O)(=O)c1ccc(Cl)c(NC(=O)CSc2nc3ccccc3c(=O)n2CCCN2CCOCC2)c1 | -29% | 7.4µM* | -22% | ? | -34 | 0%
Cc1ccccc1-n1nc(C)c2cc(C(=O)N3CCN(S(=O)(=O)c4ccc(Cl)cc4)CC3)sc21 | ? | 1.9µM* | ? | 5.2µM* | -7 | -28%
COc1ccc(N2CCN(c3nc(-c4cccs4)nc4ccccc34)CC2)cc1 | ? | ? | 11µM* | ? | ? | 2%
COc1cc(C)c(Cl)cc1S(=O)(=O)NCc1ccncc1 | 1% | ? | -2% | -6% | / | /
Cc1cc(Cl)ccc1OCC(=O)Nc1c(C(=O)c2ccccc2)oc2ccccc12 | -2%[46.1 µM] | / | / | / | -18 | 2%[46.1 µM]
COc1cc(Nc2cc(C)nc3ncnn23)cc(OC)c1 | / | 10% | 5% | 8.3µM* | 68 | /
CCOc1ccc(NC(=S)N(CCc2c(C)[nH]c3ccc(C)cc23)Cc2ccco2)cc1 | ? | ? | 11µM* | ? | ? | ?
CCOc1ccc(S(=O)(=O)N2CCCCCC2)cc1 | 5% | ? | 14% | / | 19 | 16%
CCCCCn1c(-c2ccco2)nc2nc3ccccc3nc21 | 11µM* | ? | -16% | ? | -6 | -18%
CC(=O)N(c1ccccc1)c1nc(C)cc(C)c1C#N | 13%[46.1 µM] | 3% | 21% | -2% | 75 | 17%
COc1cc(C)ccc1OCCSc1nnc(-c2ccc(C)cc2)o1 | 3%[46.1 µM] | / | / | / | -8 | 13%[46.1 µM]
O=C(CCN1C(=O)C2CC=CCC2C1=O)N1CCN(C2=NCCCC2)CC1 (stereo not drawn) | 21% | / | / | / | / | /
Cc1ccccc1CS(=O)(=O)Cc1ccc(C(=O)NCc2ccc(F)cc2)o1 | / | / | / | / | -9 | ?
O=C(NCc1ccc(F)cc1)c1cc(C2CCCN(C(=O)c3ccccn3)C2)on1 (stereo not drawn) | / | / | / | / | -31 | /
O=C(COc1ccccc1)Nc1cc(S(=O)(=O)N2CCOCC2)ccc1N1CCCC1 | ? | ? | 3% | ? | 0 | 3%
Cc1ccc(S(=O)(=O)N(CC(=O)NCCSCc2ccco2)c2cc(C)ccc2C)cc1 | ? | / | ? | / | -10 | ?
CCOc1ccc2c(c1)C(N(CCN1CCOCC1)C(=S)Nc1ccccc1OC)CC(C)(C)O2 (stereo not drawn) | / | 10µM* | 2% | ? | -39 | /
CCOC(=O)N1CCN(C(=O)C[C@@H]2C[C@@]3(C(=O)OC)CC(C)(C)CC=C3N(Cc3ccc4c(c3)OCO4)C2=O)CC1 | / | / | / | / | 10 | /
CCC(C(=O)NCCc1ccc(S(N)(=O)=O)cc1)c1ccccc1 (stereo not drawn) | 6%[46.1 µM] | / | -6% | / | 22 | 16%
CCc1ccc(NC(=O)COc2ccc(F)cc2C(=O)c2cnn(-c3ccccc3)c2)cc1 | ? | ? | ? | ? | -102* | -27%
NCCCS(=O)(=O)O | 8.2µM*! | 5% | 5.6µM*! | 8% | ? | ?
O=C(NC(=S)NC1CCSC1=O)c1cccc([N+](=O)[O-])c1 (stereo not drawn) | / | ? | -3% | 33% | -34 | /
CCC(=O)c1ccc(OCC(=O)Nc2cccc(S(=O)(=O)N(C)c3ccccc3)c2)cc1 | / | -5% | 11µM* | ? | ? | /
